Screening results (PubChem BioAssay)
AmpC inh no detg – blocks E. coli AmpC beta-lactamase in detergent-free assay; P00811; AmpC nitrocefin hydrolysis, absorbance 480 nm, 0.0001% Triton; Potency, µM (top dose mostly 57.1 µM), inactives show at the top dose activity change, negative = inhibition, hits mostly inhibitors; 330,000 tested, 0.52% active;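 also: plate controls were no compound for no effect and no enzyme for full effect; nearly all actives have a fitted effect of over 20% in size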
Target sequence (P00811 whole entry, looked up): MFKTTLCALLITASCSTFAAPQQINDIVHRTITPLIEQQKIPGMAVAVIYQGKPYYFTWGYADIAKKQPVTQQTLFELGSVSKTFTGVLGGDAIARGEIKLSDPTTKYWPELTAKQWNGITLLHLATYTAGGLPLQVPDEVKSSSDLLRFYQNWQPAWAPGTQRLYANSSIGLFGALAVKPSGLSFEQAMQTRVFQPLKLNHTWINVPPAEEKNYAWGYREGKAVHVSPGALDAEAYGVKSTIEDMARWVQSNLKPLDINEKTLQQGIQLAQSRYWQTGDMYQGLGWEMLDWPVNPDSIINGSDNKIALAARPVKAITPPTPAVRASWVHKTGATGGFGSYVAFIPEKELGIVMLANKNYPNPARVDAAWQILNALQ
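AmpC (5.3 nM in the dispensed reagent) in 20 mM phosphate pH 7.0 with 0.01% (detergent screen) or 0.0001% Triton X-100 was preincubated with compounds for 15 min at room temperature. Nitrocefin was then added from an 800 uM solution, and hydrolysis was followed at 480 nm.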
FMDV inh – blocks foot and mouth disease virus | FMDV antiviral cell-based qHTS | Potency, µM (top dose mostly 57.9 µM), without a hit: top-dose activity change, negative = inhibition, usual class: inhibitors | 410,000 tested, 1.2% active; calls by dose curve; tested in HEK293T cells; also: read-out not given here; nearly all actives have a fitted effect of over 45% in size
AmpC detergent – AmpC beta-lactamase inhibition with detergent present; AmpC hydrolysis of nitrocefin, absorbance 480 nm, 0.01% Triton; AID 485294; Potency, µM (titrated, usually from 114 µM), without a hit: at the top dose activity change, negative = inhibition, hits mostly inhibitors; 370,000 tested, 0.041% active; P00811;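 also: 0% = no-compound wells and -100% = no-enzyme wells; nearly all actives have a fitted effect of over 25% in size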
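AmpC (5.3 nM in the dispensed reagent) in 20 mM phosphate pH 7.0 with 0.01% (detergent screen) or 0.0001% Triton X-100 was preincubated with compounds for 15 min at room temperature. Nitrocefin was then added from an 800 uM solution, and hydrolysis was followed at 480 nm.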
AMA1-RON2 inh – inhibitors of Plasmodium falciparum AMA1-RON2 interaction | AlphaScreen AMA1-biotinylated RON2 peptide binding | 360,000 tested, 0.2% active | Potency, µM (series often up to 58.2 µM), without a hit: at the top dose activity change, negative = inhibition, usual class: inhibitors | AID 720542;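 also: 0% = vehicle wells and -100% = peptide control; nearly all actives have a fitted effect of over 45% in size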
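AMA1 (3D7) with his tag at 25 nM final met compounds first, then biotinylated RON2 peptide at 25 nM; detection used donor plus acceptor beads, 10 µg/mL apiece, read by AlphaScreen after 30 min at room temperature.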
Sm TGR inh – S. mansoni TGR enzyme inhibition; Q962Y6; purified TGR, DTNB reduction, TNB absorbance 405 nm; Potency, µM (highest dose often 114 µM), for the others: top-dose activity change, negative = inhibition, hits mostly inhibitors; 360,000 tested, 3% active; AID 485364; also: nearly all actives have a fitted effect of over 60% in size
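Kinetic colorimetric format: TGR-catalysed, NADPH-driven DTNB reduction monitored via TNB absorbance. Enzyme dispensed at 20 nM; compound exposure 15 min at room temperature before reaction start.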
* marks the source's active call; other numbers are inactive results; ? = inconclusive; · = no result shown. The list is not random: actives were taken first. Their share in the collection is about 4.1%. Unless noted, calls follow the shape of the dose curve; as a rule, active = well fitted curve in the direction sought with a large enough effect; inconclusive = small, poorly fitted or top-dose-only effect, or another doubt; inactive = no such curve, though single readings can be large; an effect the other way counts as inactive or inconclusive. Unless noted, % is scaled to controls: 0 for no effect and ±100 for the full control effect; potency is read from the fitted curve at half-maximal effect.

SMILES	AmpC inh no detg	FMDV inh	AmpC detergent	AMA1-RON2 inh	Sm TGR inh
Cc1ccc(Cl)cc1N1CCN(C(=O)c2cnc(N3CCOCC3)c3ccccc23)CC1	·	?	-6%	·	5%
O=C1NC(c2ccc(Br)cc2)Nc2sc3c(c21)CCC3 (centres undefined)	-41%	1%	2%	12%	21%
COc1ccc(NS(=O)(=O)c2ccc(NC(=S)NC(=O)c3ccc(F)cc3)cc2)nn1	-29%	3%	-7%	8%	45µM*
COc1ccc(-n2cc(C(=O)NCc3ccccc3Cl)c3ccccc3c2=O)cc1	·	-12%	14%	·	10%
COc1ccc(Oc2nc3c(c(=O)n(C)c(=O)n3C)n2Cc2ccc(Cl)cc2Cl)cc1	·	-30%	12%	·	9%
O=C1C(Cl)=C(N2CCOCC2)C(=O)N1c1ccccc1F	-5%	-6%	6%	15%	40µM*
COc1ccc(/C(C)=N/OC/C(O)=C(\C#N)c2nc3ccccc3[nH]2)cc1OC	-8%	2%	-5%	65%	0%
CC(=O)OCCN(C)c1cc(SC(C)C)c2nonc2c1[N+](=O)[O-]	10%	-17%	2%	2%	0.71µM*
Cc1cc(NS(=O)(=O)c2ccc(NC(=S)NC(=O)c3cccnc3)cc2)no1	-13%	10%	0%	-12%	0%
COc1ccccc1-c1n[nH]c(=S)n1Cc1ccco1	-28%	·	1%	·	40µM*
COC(=O)C1Cc2ccccc2CN1C(=O)CCl (centres undefined)	-16%	22µM*	?	-14%	-103%
O=C(NCc1nnc(SCc2ccccc2)n1-c1ccc(F)cc1)C12CC3CC(CC(C3)C1)C2	69%	25µM*	?	-12%	-1%
COc1ccccc1C1CN(CC(=O)N2CCC(C(O)c3ccccn3)CC2)Cc2ccccc2O1 (centres undefined)	·	2%	·	·	·
Cc1nnc(Sc2nc3ccccc3o2)c2ccccc12	-29%	?	0%	17%	32µM*
CC(C)N(C)c1ncnc2c1ncn2[C@H]1CN(C2CCCC2)C[C@@H](CO)O1	·	-20%	·	8%	·
CC1CCCN(Cc2c(O)ccc3c(=O)c(Oc4ccccc4Cl)c(C(F)(F)F)oc23)C1 (centres undefined)	·	-5%	32%	·	-2%
COc1ccc(-c2nnc(SCC(=O)NCCc3ccc(OC)c(OC)c3)nc2-c2ccc(OC)cc2)cc1	·	-16%	-4%	·	-4%
CCc1cc2c(cc3c(=O)n(CC(=O)N4CCN(c5cccc(C)c5C)CC4)nc(CC)n32)s1	·	-10%	3%	·	6%
O=C(CSc1ccc(-c2ccco2)nn1)Nc1ccc(F)cc1	-51%	?	-6%	13%	?
OCCCNc1ncnc2c1ncn2[C@H]1CN(Cc2ccc(-c3ccccc3)cc2)C[C@@H](CO)O1	·	?	·	2%	·
COc1ccc(C(=O)/C=C2/C(=O)Nc3ccccc32)cc1OC	-11%	32µM*	9%	0%	-28%
COc1ccccc1N1C(=O)CC(Sc2n[nH]c(-c3cccc(C)c3)n2)C1=O (centres undefined)	16µM*	-15%	-6%	15%	0.63µM*
CCCCNC(=O)c1ccc2c(c1)N(CC)C(=O)c1ccccc1S2(=O)=O	45µM*	-8%	?	-2%	4%
CC1=C/C(=N\OS(=O)(=O)c2ccccc2)C(C)=CC1=O	-11%	4.5µM*	-10%	?	45µM*
COc1ccc(NC(=O)/C(Cl)=C(/Cl)S(=O)Cc2ccc(Cl)cc2)cn1 (centres undefined)	-20%	8.9µM*	-2%	3%	0.1µM*
SMILES	AmpC inh no detg	FMDV inh	AmpC detergent	AMA1-RON2 inh	Sm TGR inh
COc1ccc(N=C2C(=Nc3ccc(OC)cc3)N(c3ccc(OC)cc3)C(=S)N2C)cc1	11%	·	2%	6.7µM*	-1%
CCN(CC)C(=O)C1CCCN(c2ncnc3c2cnn3-c2cccc(C)c2)C1 (centres undefined)	138%	14µM*	-15%	-1%	?
CC(C)(O)C#Cc1ccc(C(=O)N2CCCC(CNS(=O)(=O)c3cccs3)C2)o1 (centres undefined)	2%	28%	0%	10%	11µM*
Clc1ccc(Sc2ccc(/C=N/n3cnnc3)o2)cc1	20%	-29%	4%	-8%	?
CC1(c2ccccc2)OC(C(=O)O)=CC1=O (centres undefined)	·	-11%	·	·	·
CC(CNc1ccccc1O)C(=O)O (centres undefined)	-11%	-16%	5%	4%	50µM*
Cc1ccccc1N1CCN(Cc2cccc(C(=O)O)c2)CC1	-12%	-22%	?	-1%	2%
O=C(CSc1nc2c([nH]c3ccccc32)c(=O)n1-c1cccc(Cl)c1)N1CCCC1	·	-3%	0%	·	3%
COc1cc(OC)c(OC)cc1CNC(=O)c1cccc(S(=O)(=O)N2CCc3ccccc3C2)c1	101%	11µM*	?	1%	4%
Cc1ccc(NC(=S)Nc2ccc3cn[nH]c3c2)cc1C	-18%	10%	-13%	-2%	-9%
O=c1[nH]c2cc3c(cc2cc1C(c1nnnn1Cc1ccccc1)N1CCCCCC1)OCCO3 (centres undefined)	-32%	11%	?	-3%	?
CC1c2cccn2CCN1S(=O)(=O)c1ccccc1 (centres undefined)	-25%	-9%	-5%	-8%	40µM*
CCNC(=S)NCCC1=c2ccccc2=N/C1=C\c1c(O)n(C)c(=O)n(C)c1=O	-13%	40µM*	1%	-9%	?
COc1ccc(OC)c(C2C(C(=O)Nc3ccc(F)cc3)=C(C)Nc3nc(CCCO)nn32)c1 (centres undefined)	8.9µM*	-12%	-3%	12%	3%
COc1cccc(NC(=O)C2C3C=CC(O3)C2C(=O)NCc2cccnc2)c1 (centres undefined)	-5%	8%	?	1%	50µM*
COc1cc(C(C(=O)NCC2CCCO2)N(C(=O)Cn2nnc3ccccc32)c2ccc(OC)c(OC)c2)ccc1O (centres undefined)	3%	1%	7%	-15%	45µM*
Cc1cc(-n2c(C)cc(C(=O)COc3ccc4ccc(=O)oc4c3)c2C)no1	-27%	-29%	6%	-10%	8%
CCn1c(-c2cccnc2)nc2cc(NC(=O)COC)cc(C(=O)N3CCOc4ccccc4C3)c21	·	2%	·	·	·
CCCN(CC#CCOc1ccc(OC)cc1)CCC	4%	-17%	1%	12%	13µM*
COc1cccc(-c2cc3c(c(OC)c2)OCCN(Cc2ccccc2O)C3)n1	·	-15%	·	·	·
